# Menin-MLL TR inh = inhibitors of human menin-MLL interaction, mutant MLL peptide | O00255 | Menin + Texas Red MLL mutant peptide, fluorescence polarization | Potency, µM (doses to about 61.6 µM), for inactives: top-dose FP activity change, negative = inhibition, usual class: inhibitors | actives 0.23% (n = 270,000) | AID 1768; active = well fitted inhibition curve with a large enough effect in the polarisation, with a control signal flat, not every such curve was filed as active; inconclusive = small, poorly fitted or top-dose-only effect, or effect the other way, or a change in a side signal; inactive = no such curve, though single readings can be large or run the other way; the % refers to the polarisation; also: potency is read from the fitted curve at half-maximal effect; % of control where 0% means no effect
# Target sequence (O00255 whole entry, looked up): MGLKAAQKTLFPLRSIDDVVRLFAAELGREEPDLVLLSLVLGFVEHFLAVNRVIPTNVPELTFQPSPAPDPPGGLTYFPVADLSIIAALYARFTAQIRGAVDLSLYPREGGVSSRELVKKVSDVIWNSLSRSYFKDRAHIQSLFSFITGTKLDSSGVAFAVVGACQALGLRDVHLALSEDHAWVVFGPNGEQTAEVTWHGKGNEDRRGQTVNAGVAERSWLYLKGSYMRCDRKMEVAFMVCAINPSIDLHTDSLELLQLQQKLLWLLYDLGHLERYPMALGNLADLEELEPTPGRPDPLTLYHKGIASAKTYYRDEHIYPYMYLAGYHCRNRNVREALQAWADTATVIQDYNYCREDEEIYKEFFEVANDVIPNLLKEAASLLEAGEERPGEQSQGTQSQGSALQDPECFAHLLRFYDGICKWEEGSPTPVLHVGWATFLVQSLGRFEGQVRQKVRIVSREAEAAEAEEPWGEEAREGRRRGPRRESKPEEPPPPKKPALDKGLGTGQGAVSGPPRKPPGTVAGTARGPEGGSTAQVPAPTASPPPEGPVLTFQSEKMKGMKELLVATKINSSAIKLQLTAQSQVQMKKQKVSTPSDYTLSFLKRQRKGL
# MLL CXXC-DNA inh = MLL CXXC-DNA interaction inhibition; Q03164; MLL-CXXC / FITC-HOXA9 DNA fluorescence polarization; Potency, µM (highest dose often 115 µM), for inactives: at the top dose activity change, negative = inhibition, actives largely listed as inhibitors; actives 0.037% (n = 290,000); AID 2662; active = well fitted inhibition curve with a large enough effect in the polarisation, with a control signal flat, not every such curve was filed as active; inconclusive = small, poorly fitted or top-dose-only effect, or effect the other way, or a change in a side signal; inactive = no such curve, though single readings can be large or run the other way; the % refers to the polarisation; also: potency is read from the fitted curve at half-maximal effect
#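 Purified MLL-CXXC (added from a 7 uM solution) was preincubated 5 min at ambient with pinned compounds in 50 mM Tris-HCl pH 7.5, 50 mM NaCl, 1 mM DTT, 0.05% BSA. Fluorescein-labeled HOX-A9 DNA (50 nM solution) followed, 30 min, then polarization read.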
# Menin-MLL FL inh = inhibitors of human menin-MLL interaction, wild-type MLL peptide. Fluorescence polarization, fluorescein-MLL peptide displacement from menin. FP activity change, % at 61.4 µM. 290,000 tested, under 10 active; active = well fitted curve in the direction sought with a large enough effect in the polarisation, not every such curve was filed as active; inconclusive = small, poorly fitted or top-dose-only effect, or effect the other way, or a change in a side signal; inactive = no such curve, though single readings can be large or run the other way; the % refers to the polarisation; also: % of control where 0% means no effect
# TRb SRC2 PPI = inhibitors of human thyroid hormone receptor beta-SRC2 interaction; TRbeta-SRC2 peptide binding, fluorescence polarization; receptor liganded with 1 µM T3; Potency, µM (series often up to 106 µM), for inactives: at the top dose activity change, negative = inhibition, usual class: inhibitors; actives 0.065% (n = 280,000); AID 1469; active = well fitted inhibition curve with a large enough effect; inconclusive = small, poorly fitted or top-dose-only effect, or effect the other way;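 also: potency is read from the fitted curve at half-maximal effect; plate controls were bound peptide for no effect and peptide without receptor for full effect; nearly all actives have a fitted effect of over 50% in size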
#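 TRb LBD 0.6 uM + Texas Red SRC2 peptide 20 nM, 1 uM T3, Tris buffer w/ 5% DMSO; compound pinned, 5 h RT; FP read ex 555/em 632; normalized to unbound and bound controls.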
# TexasRed fluor = counter-screen for TRb-SRC2 inhibitors: fluorescence interference; TRb/SRC2 Texas Red total fluorescence interference; Potency, µM (titrated, usually from 106 µM), without a hit: top-dose fluorescence change, negative = quenching; actives 0.29% (n = 280,000); AID 1479; active = well fitted curve in either direction with a large enough effect; inconclusive = small, poorly fitted or top-dose-only effect; also: potency is read from the fitted curve at half-maximal effect; % is scaled to controls: 0 for no effect and ±100 for the full control effect
#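 Flags fluorescent or light-absorbing compounds by total fluorescence, S + 2P, at 555 nm excitation and 632 nm emission. Mixture: 20 nM Texas Red SRC2 peptide, 0.6 uM human TRb LBD, 1 uM T3, 5% DMSO; compound exposure 5 h at ambient temperature.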
# Numbers without * were called inactive; ? = inconclusive; . = not tested or not shown; [ ] = remark or other dose. Sampled rows, rich in hits. Any-hit rate of the full collection: about 0.36%.
SMILES,Menin-MLL TR inh,MLL CXXC-DNA inh,Menin-MLL FL inh,TRb SRC2 PPI,TexasRed fluor
COC(=O)c1cc2oc3ccccc3c2n1Cc1nc(-c2ccccc2C)oc1C,.,.,.,-10.6%,20µM*[quencher]
CSc1nn(Cc2cccc(Cl)c2)c(N(C(C)=O)C(C)=O)c1S(=O)(=O)c1ccccc1,.,.,.,-2.0%,-2.9%
COC(=O)c1cc2oc3ccccc3c2n1Cc1cc(C)ccc1C,.,.,.,-9.3%,22.4µM*[quencher]
Cc1ccc(S(=O)(=O)NC2CCCCCCC2)cc1,-9.6%,-6.0%,-1.9,.,.
CCN(CC)c1ccc(C=Nc2ccc(N(C)C)cc2)c(O)c1,20µM*,?,?,?,18.5%
CCOC(=O)C1=C(CN2CCN(c3ccc(OC)cc3)CC2)NC(=O)NC1c1ccc(OC)cc1 (configuration not stated),.,.,.,-20.3%,100µM*[quencher]
O=C(c1ccc(Cl)c(Cl)c1)c1cnc(Nc2ccccc2)s1,22.4µM*,7.2%,1.9,-2.7%,-2.9%
Cc1cc(N)ccc1N1CCCC1,28.2µM*,?,2.3,39.8µM*,44.7µM*[fluorescent]
COc1ccc(OC)c(NC(=O)C(NS(=O)(=O)c2ccc3c(c2)CCCC(=O)N3)C(C)C)c1 (configuration not stated),.,.,.,2.5%,-0.2%
CCN(CC)S(=O)(=O)c1ccc(N=NC2=C(O)CCCC2=O)cc1,-24.2%,6.1%,-0.9,39.8µM*,44.7µM*[fluorescent]
COc1cc2c(cc1OC)CN(C(=O)/C=C/c1ccc(F)cc1)CC2,?,14.0%,-10.2,.,.
COc1ccccc1NC(C)=O,5.9%,-0.8%,-2.5,-7.7%,-0.5%
COc1ccc(CNC(=O)CCCN2C(=O)c3cccnc3Oc3ccc(Cl)cc32)cc1,.,.,.,4.4%,5.8%
C/C(CC(=O)N1CCN(C=O)CC1)=N\NC(=O)c1cc2ccccc2cc1O,?,-5.1%,?,29.6%,44.7µM*[quencher]
N#Cc1c(N)nc2c3c(sc(=N)c2c1N)NC(=O)CC3c1c(F)cccc1Cl (configuration not stated),?,4.7%,10.0,-18.3%,-10.6%
Cc1cc(-c2nnc(SCC(=O)Nc3nc(-c4ccc(Cl)cc4)cs3)o2)no1,.,-3.3%,4.2,2.1%,-1.5%
CC(=O)Nc1ccc(/C=C/c2nc(-c3ccccc3O)n(-c3ccccc3)n2)cc1,.,.,.,-0.5%,1.5%
Fc1cccc2sc(Nc3nc4cc5c(cc4s3)OCO5)nc12,?,-0.3%,5.4,-2.3%,-3.2%
O=C(NC1=NCCS1)c1cc(-c2ccc(-c3ccccc3)cc2)nc2ccccc12,11.2µM*,.,1.7,8.4%,3.1%
COc1ccc(C2C3C=CCC(c4cccc(/C=C/c5ccccc5)c4)C3C(=O)N2Cc2ccccc2)cc1Cl (configuration not stated),15.7%,.,9.2,-0.3%,0.2%
Cc1cccc(N2CC(C)Cn3c2nc2c3c(=O)n(CC(=O)O)c(=O)n2C)c1 (configuration not stated),.,.,.,0.4%,10µM*[quencher]
Cc1cccc(NC(=O)NCc2ccc3c(c2)cc(C)n3C)c1,?,-2.3%,?,-15.0%,23.4%
O=C(O)CSc1c2c(nc3cc(C(=O)NCCN4CCOCC4)ccc13)CCC2,.,24.2%,?,-12.2%,50.1µM*[fluorescent]
C=C1c2cccc(O)c2C(O)=C2C(=O)[C@]3(O)C(O)=C(C(N)=O)C(=O)[C@@H](N(C)C)[C@@H]3[C@@H](O)[C@H]12,?,-23.4%,-0.2,-8.9%,31.6µM*[quencher]
COc1cc(N(C)C)cc(CN(C)CCc2ccc([N+](=O)[O-])cc2)c1O,?,.,?,?,-15.8%
SMILES,Menin-MLL TR inh,MLL CXXC-DNA inh,Menin-MLL FL inh,TRb SRC2 PPI,TexasRed fluor
CC1=CN2C(=N)/C(=C/c3ccco3)C(=O)N=C2S1,6.3%,-0.5%,.,12.2%,0.1%
CC(C)N(Cc1ccccc1)C(=O)c1nc(-c2ccc(Cl)cc2)n2c1CCCCC2,.,.,.,-11.8%,14.1µM*[quencher]
Cc1ccc(C(=O)N/N=C/c2ccc(-c3ccccc3[N+](=O)[O-])o2)cn1,?,1.4%,?,?,31.6µM*[quencher]
C=CCN1C(=O)CS/C1=C(\C#N)S(=O)(=O)c1ccc(C)cc1,?,10.1%,25.7,?,39.8µM*[fluorescent]
COc1ccc(Cl)cc1NC(=O)Cn1ncc2c3ccccc3n(C)c2c1=O,.,.,.,0.8%,-0.7%
NC(=O)c1cc(N)ccc1N1CCCC1,?,-0.2%,9.9,39.8µM*,44.7µM*[fluorescent]

# Bioassay records as filed in PubChem BioAssay.
